Parameters in all cases: scale not given: direction of the effect not stated beside the values
Assay [1] has as its target Protein translocase subunit SecA (Escherichia coli (strain K12)) (UniProt P10408). Kind of assay: Assay to Identify E. coli SecA ATPase Inhibitors. It counts as functional. The conditions noted are these: 30 µM.
Assay [2] has as its target T1, Ubiquitin-activating enzyme e1, putative (Leishmania donovani (strain BPK282A1)) (UniProt E9BSI1).
T1 sequence (whole entry): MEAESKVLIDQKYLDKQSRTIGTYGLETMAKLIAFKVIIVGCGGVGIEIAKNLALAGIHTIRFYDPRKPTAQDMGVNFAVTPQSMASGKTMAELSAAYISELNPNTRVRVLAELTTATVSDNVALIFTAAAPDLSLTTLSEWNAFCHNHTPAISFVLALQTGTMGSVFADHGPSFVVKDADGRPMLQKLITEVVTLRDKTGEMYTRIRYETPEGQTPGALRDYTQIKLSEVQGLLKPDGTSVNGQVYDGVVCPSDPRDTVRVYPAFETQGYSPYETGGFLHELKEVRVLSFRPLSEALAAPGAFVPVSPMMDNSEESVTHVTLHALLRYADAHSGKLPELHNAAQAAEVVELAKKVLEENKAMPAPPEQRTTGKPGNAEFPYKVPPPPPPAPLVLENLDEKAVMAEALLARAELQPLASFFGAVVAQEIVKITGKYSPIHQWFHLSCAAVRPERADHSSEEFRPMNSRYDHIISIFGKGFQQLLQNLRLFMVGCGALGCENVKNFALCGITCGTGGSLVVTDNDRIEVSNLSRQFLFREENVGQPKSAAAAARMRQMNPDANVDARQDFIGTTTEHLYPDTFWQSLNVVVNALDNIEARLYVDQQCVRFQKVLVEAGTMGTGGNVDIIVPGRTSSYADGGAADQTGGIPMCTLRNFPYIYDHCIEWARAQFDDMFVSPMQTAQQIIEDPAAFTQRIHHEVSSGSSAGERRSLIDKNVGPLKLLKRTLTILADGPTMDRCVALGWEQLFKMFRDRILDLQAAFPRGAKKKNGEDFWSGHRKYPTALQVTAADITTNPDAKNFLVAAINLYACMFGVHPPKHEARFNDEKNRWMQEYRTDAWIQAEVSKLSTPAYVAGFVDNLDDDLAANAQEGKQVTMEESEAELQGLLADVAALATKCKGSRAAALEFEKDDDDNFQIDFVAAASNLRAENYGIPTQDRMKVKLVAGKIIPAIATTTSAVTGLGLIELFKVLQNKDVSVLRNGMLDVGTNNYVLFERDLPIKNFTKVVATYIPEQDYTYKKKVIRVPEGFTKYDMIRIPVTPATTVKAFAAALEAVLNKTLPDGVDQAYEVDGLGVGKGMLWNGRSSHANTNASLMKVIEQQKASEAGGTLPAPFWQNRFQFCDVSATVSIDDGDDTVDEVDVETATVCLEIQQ
Put plainly: Leishmania donovani Ubiquitin Activating Enzyme (LdE1). It counts as functional. As to conditions: 30 µM.

In assay [3] the target is AMP-activated protein kinase, AMPK (Homo sapiens) (UniProt P54646+O43741+P54619+Q9UGJ0+Q9Y478+Q13131+Q9UGI9). Kind of assay: AMP-dependent Kinase enzyme assay. An in vitro enzyme assay that detects ADP turnover that is directly proportional to AMPK activity. This uses naive AMPK that is activated during the assay with MK-8722. Type of assay: functional. The conditions noted are these: 30 µM.

The target of assay [4] is Sialic acid-binding Ig-like lectin 9 (Homo sapiens) (UniProt Q9Y336). Kind of assay: Hs-Siglec9 ALPHAscreen SOP 20170721. As to conditions: 10 µM. For orientation: Alpha assays give light when donor and acceptor beads are brought close together.
Sequence of Sialic acid-binding Ig-like lectin 9 (Homo sapiens) (Q9Y336 whole entry): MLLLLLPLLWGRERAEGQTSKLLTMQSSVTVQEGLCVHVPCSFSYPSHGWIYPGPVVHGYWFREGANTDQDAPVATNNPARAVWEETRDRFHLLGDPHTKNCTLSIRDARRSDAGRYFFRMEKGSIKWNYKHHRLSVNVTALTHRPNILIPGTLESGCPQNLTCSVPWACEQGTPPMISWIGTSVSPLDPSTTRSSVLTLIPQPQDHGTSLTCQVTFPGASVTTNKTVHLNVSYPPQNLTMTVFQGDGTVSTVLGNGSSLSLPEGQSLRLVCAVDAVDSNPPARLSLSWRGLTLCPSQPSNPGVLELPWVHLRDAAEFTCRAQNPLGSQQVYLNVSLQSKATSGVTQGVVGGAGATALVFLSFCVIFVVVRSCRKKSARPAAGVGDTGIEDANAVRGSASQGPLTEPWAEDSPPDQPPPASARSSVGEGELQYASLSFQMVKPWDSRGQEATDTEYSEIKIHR
The subject of a further assay is Trypanosoma cruzi. Kind of assay: Trypanosoma cruzi phosphomannomutase and mannose-1-phosphate guanylyltransferase assay. It counts as functional. The conditions noted are these: 10 µM.
Assay [5] has as its target T2, Arginase-2, mitochondrial (Homo sapiens) (UniProt P78540).
T2 sequence (whole entry): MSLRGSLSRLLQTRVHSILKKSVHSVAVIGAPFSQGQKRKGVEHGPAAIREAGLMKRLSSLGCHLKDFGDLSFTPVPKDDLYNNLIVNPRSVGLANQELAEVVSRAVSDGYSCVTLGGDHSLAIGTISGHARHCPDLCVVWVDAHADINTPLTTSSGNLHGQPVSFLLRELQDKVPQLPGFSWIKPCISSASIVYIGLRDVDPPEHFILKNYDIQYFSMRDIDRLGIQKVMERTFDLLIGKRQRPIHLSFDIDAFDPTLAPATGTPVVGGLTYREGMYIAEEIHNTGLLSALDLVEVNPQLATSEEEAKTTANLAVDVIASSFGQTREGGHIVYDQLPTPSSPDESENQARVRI
Put plainly: in vitro enzyme assay to detect the production of urea directly proportional to the activity of Arginase II. Note: in the data most compounds retested in dose-response had high values. Type of assay: functional. As to conditions: 33.3 µM.

The target in assay [6] is T3, Proteasome subunit beta (Trypanosoma cruzi) (UniProt O96673).
T3 sequence (whole entry): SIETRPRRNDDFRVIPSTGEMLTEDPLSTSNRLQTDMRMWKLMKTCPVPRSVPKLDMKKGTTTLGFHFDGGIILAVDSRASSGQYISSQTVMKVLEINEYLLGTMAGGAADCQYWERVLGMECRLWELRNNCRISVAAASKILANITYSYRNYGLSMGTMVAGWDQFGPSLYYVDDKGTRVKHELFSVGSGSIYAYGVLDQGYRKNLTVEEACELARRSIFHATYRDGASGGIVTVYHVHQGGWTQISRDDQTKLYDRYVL
Put plainly: Trypanosoma cruzi proteasome chymotrypsin-like activity (TcProtChymo) assay. Note: in the data most compounds retested in dose-response had high values. As to conditions: 9.37 µM. It counts as functional.

For the next assay, the species on record is Homo sapiens. Kind of assay: To identify inhibition of the IFN signalling (Jak-Stat) pathway via expression of an eGFP reporter gene under the control of an IFN-stimulated response element (ISRE) containing MxA promoter. Type of assay: functional. As to conditions: 30 µM. In general terms: Reporter assays use an easily measured gene product as a stand-in for the process of interest.

In assay [7] the target is T4, Tyrosyl-tRNA synthetase, putative (Trypanosoma cruzi (strain CL Brener)) (UniProt Q4DSP6).
T4 sequence (whole entry): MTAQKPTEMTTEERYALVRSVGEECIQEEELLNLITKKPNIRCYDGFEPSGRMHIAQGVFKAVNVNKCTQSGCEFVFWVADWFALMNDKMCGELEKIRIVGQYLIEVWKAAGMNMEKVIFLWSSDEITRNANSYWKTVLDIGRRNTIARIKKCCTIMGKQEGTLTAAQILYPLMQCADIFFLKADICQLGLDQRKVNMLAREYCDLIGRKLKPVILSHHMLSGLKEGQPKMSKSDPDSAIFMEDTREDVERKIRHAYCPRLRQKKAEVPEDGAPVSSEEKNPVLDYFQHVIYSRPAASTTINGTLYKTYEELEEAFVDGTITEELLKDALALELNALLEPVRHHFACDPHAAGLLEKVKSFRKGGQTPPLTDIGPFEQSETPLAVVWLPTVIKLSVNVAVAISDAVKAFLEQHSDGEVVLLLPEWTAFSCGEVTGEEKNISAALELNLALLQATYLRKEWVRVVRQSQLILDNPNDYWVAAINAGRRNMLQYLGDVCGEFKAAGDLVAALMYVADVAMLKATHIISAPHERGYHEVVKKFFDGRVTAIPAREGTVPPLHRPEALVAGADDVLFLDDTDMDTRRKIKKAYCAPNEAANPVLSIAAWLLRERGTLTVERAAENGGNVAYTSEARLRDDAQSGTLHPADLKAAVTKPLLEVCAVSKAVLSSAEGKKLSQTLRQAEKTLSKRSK
Kind of assay: Trypanosoma cruzi tyrosyl tRNA synthetase (TcYRS) _High Tyrosine SOP. Note: in the data most compounds retested in dose-response had high values. It counts as functional. The conditions noted are these: 30 µM.

The target of assay [8] is T4, Tyrosyl-tRNA synthetase, putative (Trypanosoma cruzi (strain CL Brener)). Put plainly: Trypanosoma cruzi tyrosyl tRNA synthetase (TcYRS) SOP. It counts as functional. The conditions noted are these: 30 µM.
In assay [9] the target is Chromo domain-containing protein 1 (Saccharomyces cerevisiae (strain ATCC 204508 / S288c) (Baker's yeast)) (UniProt P32657). Kind of assay: ScCHD-1 Enzyme Inhibition Assay. Note: in the data most compounds retested in dose-response had high values. It counts as functional. As to conditions: 30 µM.
Sequence of Chromo domain-containing protein 1 (Saccharomyces cerevisiae (strain ATCC 204508 / S288c) (Baker's yeast)) (P32657 whole entry, the tested form may be a part): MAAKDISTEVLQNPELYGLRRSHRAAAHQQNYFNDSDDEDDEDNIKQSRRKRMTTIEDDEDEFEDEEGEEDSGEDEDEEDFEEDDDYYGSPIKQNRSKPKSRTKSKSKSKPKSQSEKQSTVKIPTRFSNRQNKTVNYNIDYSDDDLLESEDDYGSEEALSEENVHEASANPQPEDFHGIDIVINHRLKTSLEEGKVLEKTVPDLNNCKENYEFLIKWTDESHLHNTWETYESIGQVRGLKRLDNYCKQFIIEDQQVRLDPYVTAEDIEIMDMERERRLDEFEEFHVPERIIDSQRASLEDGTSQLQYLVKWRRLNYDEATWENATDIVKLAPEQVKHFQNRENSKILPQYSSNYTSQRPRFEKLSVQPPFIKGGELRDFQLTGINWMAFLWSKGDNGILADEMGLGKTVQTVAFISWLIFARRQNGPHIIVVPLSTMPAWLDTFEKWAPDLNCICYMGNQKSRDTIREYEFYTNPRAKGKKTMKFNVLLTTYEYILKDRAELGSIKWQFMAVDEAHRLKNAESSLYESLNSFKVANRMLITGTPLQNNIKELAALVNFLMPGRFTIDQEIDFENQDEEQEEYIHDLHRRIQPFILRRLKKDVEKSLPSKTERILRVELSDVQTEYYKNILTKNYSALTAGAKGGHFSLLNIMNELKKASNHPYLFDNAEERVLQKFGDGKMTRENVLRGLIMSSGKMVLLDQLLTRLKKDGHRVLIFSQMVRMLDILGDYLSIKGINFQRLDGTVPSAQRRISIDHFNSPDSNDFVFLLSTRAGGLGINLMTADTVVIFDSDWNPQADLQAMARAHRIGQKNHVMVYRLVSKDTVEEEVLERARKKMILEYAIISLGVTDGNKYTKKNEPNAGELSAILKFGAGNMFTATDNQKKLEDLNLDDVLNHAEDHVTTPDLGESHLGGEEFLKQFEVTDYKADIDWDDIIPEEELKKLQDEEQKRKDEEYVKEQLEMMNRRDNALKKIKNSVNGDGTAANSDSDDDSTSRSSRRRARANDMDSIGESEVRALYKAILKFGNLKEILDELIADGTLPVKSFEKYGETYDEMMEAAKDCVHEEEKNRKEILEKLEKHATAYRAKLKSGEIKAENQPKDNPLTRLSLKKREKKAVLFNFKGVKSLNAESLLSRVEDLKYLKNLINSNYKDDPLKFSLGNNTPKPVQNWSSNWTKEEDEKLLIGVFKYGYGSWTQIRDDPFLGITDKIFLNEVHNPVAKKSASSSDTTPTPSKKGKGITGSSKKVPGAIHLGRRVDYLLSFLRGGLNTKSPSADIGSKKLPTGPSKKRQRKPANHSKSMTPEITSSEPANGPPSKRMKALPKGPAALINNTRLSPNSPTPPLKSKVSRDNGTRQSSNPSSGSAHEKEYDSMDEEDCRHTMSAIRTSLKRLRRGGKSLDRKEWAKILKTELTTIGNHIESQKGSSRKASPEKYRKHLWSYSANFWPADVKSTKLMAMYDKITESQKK

For some assays here: Potency and affinity values are given separately.

Sequence of Protein translocase subunit SecA (Escherichia coli (strain K12)) (P10408 whole entry): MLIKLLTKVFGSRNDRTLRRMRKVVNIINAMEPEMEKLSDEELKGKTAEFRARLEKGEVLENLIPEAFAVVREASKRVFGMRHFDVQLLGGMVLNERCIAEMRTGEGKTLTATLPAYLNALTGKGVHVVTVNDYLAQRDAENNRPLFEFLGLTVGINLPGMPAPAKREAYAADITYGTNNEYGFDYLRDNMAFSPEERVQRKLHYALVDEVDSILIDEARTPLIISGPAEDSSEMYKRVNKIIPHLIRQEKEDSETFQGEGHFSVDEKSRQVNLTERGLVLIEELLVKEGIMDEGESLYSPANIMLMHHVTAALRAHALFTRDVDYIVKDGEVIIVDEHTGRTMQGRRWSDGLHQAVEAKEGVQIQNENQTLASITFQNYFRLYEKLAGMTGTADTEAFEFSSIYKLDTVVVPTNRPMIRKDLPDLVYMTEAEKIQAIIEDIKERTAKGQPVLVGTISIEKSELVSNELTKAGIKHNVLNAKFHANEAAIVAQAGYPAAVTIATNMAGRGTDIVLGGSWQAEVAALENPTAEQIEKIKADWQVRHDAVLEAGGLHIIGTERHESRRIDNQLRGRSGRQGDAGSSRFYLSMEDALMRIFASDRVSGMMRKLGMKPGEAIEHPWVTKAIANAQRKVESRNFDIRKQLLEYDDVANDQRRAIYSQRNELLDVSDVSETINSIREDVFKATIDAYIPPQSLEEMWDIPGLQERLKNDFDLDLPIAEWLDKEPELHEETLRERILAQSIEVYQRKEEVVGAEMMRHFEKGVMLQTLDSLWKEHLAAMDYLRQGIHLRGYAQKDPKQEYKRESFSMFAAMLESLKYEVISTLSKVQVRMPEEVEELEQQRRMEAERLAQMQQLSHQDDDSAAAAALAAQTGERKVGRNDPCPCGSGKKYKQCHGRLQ

As to `COc1ccc(NC(=O)c2ccc(-n3ncc(C#N)c3N)cc2)cn1`, the Percent Effect in assay [1] is -3.59%; in assay [2], 10.1%; in assay [3], 0.744%; in assay [4] it was 15.3%; in the assay on Trypanosoma cruzi it was -3.68%; in assay [5], -4.94%. The Percent Effect was 0.901% in assay [6]; 8.55% in the assay filed under Homo sapiens; 4.43% in assay [7]; 8.86% in assay [8]; -4.68% in assay [9].

As for `Cc1cnc2n(c1=O)CC(C(=O)NC1CC1)CS2` (stereo not given), the Percent Effect in assay [1] is -4.55%; in assay [2], -21.9%; in assay [3] it was -9.15%; in [4], -1.37%; with Trypanosoma cruzi, 0.979%; in [5] it was 4.54%. The Percent Effect was 6.21% in assay [6]; 1.36% in the assay filed under Homo sapiens; 2.15% in assay [7]; 0% in assay [8]; -5.19% in assay [9].

Consider `Cc1cc(C)n(CCCNC(=O)[C@@H](C)NC(=O)OC(C)(C)C)n1`, for which the Percent Effect in assay [1] was -6.34%; in assay [2], 7.89%; in assay [3], 8.18%; in assay [4], 0.0654%; in the assay with Trypanosoma cruzi, 7.5%; in [5], -4.73%. Also, the Percent Effect in assay [6] was 13.3%; in the assay listed under Homo sapiens, 5.91%; in assay [7], 3.19%; in assay [8], 10.4%; in [9], -1.9%.

For the molecule `CC(C)(C)c1noc(CN2CCCN(Cc3cccs3)CC2)n1`, the Percent Effect in [1] was -4.7%; in assay [2] it was 10.4%; in assay [3] it was 2.92%; in [4], -6.09%; in the assay with Trypanosoma cruzi, -3.75%; in [5], 0.356%. In addition, the Percent Effect was 1.69% in [6]; 30% in the assay listed under Homo sapiens; 6.8% in [7]; 12.2% in assay [8]; -5.35% in assay [9].

On to `CCc1nc(CC(=O)NCC(Cc2ccc(F)cc2)C(N)=O)cs1` (stereo not given), for which the Percent Effect in [1] is -8.91%; in assay [2] it was 5.26%; in assay [3] it was -6.2%; in assay [4], 10.1%; in the assay on Trypanosoma cruzi, 7.89%; in assay [5], -3.55%. Besides, the Percent Effect was -2.21% in assay [6]; 11.5% in the assay filed under Homo sapiens; 4.25% in assay [7]; 13% in assay [8]; -14.4% in assay [9].

For `O=C(c1ccc[nH]1)N1C[C@H](OCc2cccnc2)[C@H]2COC[C@H]21`, the Percent Effect in assay [1] was -4.86%; in assay [2], 0%; in assay [3], 2.4%; in assay [4] it was -3.13%; with Trypanosoma cruzi, 1.17%; in [5] it was -1.25%. Moreover, the Percent Effect in [6] was 12.3%; in the assay filed under Homo sapiens, -27.9%; in assay [7], 8.91%; in assay [8] it was -3.66%; in assay [9], -5.43%.

For `Cc1cc(C)n(CC(=O)N2CCC(c3nc(C)no3)CC2)n1`, the Percent Effect was -2.79% in assay [1]; 9.72% in [2]; 3.9% in assay [3]; -0.831% in assay [4]; 2.43% in the assay with Trypanosoma cruzi; 3.09% in assay [5]. The Percent Effect was 9.3% in assay [6]; -22.2% in the assay listed under Homo sapiens; 3.16% in assay [7]; 5.13% in assay [8]; -4.51% in assay [9].

Consider `O=C(CCCNC(=O)C1CC1)Nc1cnn(-c2ccccc2Cl)c1`, for which the Percent Effect in assay [1] is -2.62%; in [2], 5.41%; in assay [3], -9.02%; in assay [4], 0.665%; with Trypanosoma cruzi, 7.33%; in assay [5] it was -3.51%. The Percent Effect was 5.03% in [6]; -1.9% in the assay filed under Homo sapiens; 5.94% in assay [7]; 13.4% in assay [8]; -3.58% in assay [9].

On to `CC(OCC1CC1)C(=O)N1CCCN(c2ncccc2C#N)CC1` (stereo not given), for which the Percent Effect in assay [1] was -5.69%; in assay [2] it was 23.7%; in [3], -5.36%; in assay [4] it was -8.93%; with Trypanosoma cruzi, -0.0934%; in assay [5], -8.99%. For the same molecule, the Percent Effect is 2.79% in assay [6]; -5.09% in the assay listed under Homo sapiens; 6.4% in assay [7]; -8.64% in [8]; -5.69% in [9].

As to `COc1ccc(Nc2nc3c(C)nn(C)c3c(=O)n2C)c(OC)c1`, the Percent Effect is -1.13% in [1]; 15.6% in assay [2]; -2.05% in assay [3]; 14.5% in assay [4]; 6.79% in the assay with Trypanosoma cruzi; -12.4% in assay [5]. The Percent Effect is 10.3% in assay [6]; 0.301% in the assay filed under Homo sapiens; 8.6% in assay [7]; 18.5% in assay [8]; -5.3% in assay [9].

These data come from ChEMBL document CHEMBL3988442, “University of Dundee, Small-Polar-MMV Screening Library” (2021).
